Data from PubChem BioAssay (Tox21).
Values joined by “and” are separate entries in the source; they are usually repeats but may differ in a detail not shown here. Equal values may be shown once. Records with an inconclusive call do not appear. Active and inactive are the calls of the source. The call rests on the fitted dose curve. Non-standard residues stand in square brackets, D forms with d. Residues, ends and D or L forms follow the SMILES beside them. *: point of attachment. Sta = CC(C)C[C@H](N)[C@@H](O)CC(=O)O; Isovaleryl = CC(C)CC(=O)*

Legend:
[1] = target: Acetylcholinesterase (Homo sapiens) (UniProt P22303); assay: Acetylcholinesterase (AChE) small molecule antagonists: colormetric cell-based qHTS assay (AID 1347395); further: nearly all actives have a fitted effect of over 30% in size; further: potency means the concentration at half of the fitted maximal effect
Chain of Acetylcholinesterase (Homo sapiens) (P22303 whole entry, looked up): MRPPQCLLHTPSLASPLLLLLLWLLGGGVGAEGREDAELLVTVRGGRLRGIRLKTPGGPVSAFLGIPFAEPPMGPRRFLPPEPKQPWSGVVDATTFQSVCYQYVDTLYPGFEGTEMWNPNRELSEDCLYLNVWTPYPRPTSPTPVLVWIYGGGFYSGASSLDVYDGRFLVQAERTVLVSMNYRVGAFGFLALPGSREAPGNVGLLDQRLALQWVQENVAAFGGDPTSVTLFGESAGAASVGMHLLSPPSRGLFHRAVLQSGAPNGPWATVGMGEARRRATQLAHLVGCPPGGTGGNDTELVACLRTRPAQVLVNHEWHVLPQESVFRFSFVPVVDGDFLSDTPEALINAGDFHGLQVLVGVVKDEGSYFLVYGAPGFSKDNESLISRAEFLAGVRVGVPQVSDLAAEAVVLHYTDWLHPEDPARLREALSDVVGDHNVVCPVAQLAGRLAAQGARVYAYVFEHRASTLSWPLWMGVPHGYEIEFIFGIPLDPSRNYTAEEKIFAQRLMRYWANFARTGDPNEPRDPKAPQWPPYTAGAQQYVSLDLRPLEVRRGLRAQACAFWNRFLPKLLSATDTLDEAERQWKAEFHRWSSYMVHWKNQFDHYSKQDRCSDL
Method in brief: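 Colorimetric readout: DTNB quantifies thiocholine from acetylthiocholine hydrolysed by endogenous AChE of SH-SY5Y cells (2,000/well, plated overnight). Compound pretreatment 30 min, substrate incubation 90 min, both 37 C.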

[2] = target: Acetylcholinesterase (Homo sapiens) (UniProt P22303); assay: Acetylcholinesterase (AChE) small molecule antagonists: enzyme-based qHTS assay (AID 1347397); details: Potency: AChE enzyme activity inhibition; outcome: AChE enzyme activity inhibition; further: nearly all actives have a fitted effect of over 55% in size; further: potency means the concentration at half of the fitted maximal effect
Method in brief: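 Human recombinant acetylcholinesterase; substrate acetylthiocholine; thiocholine quantified with DTNB (colorimetric). Compound preincubation 30 min RT; reaction 10 min RT.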

[3] = target: Acetylcholinesterase (Homo sapiens) (UniProt P22303); assay: Acetylcholinesterase (AChE) small molecule antagonists: fluorescence cell-based qHTS assay (AID 1347398); details: Potency: AChE activity; outcome: AChE activity; further: nearly all actives have a fitted effect of over 50% in size; further: potency means the concentration at half of the fitted maximal effect
Method in brief: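 Thiocholine generated from acetylthiocholine by SH-SY5Y cell AChE is detected with Thiolite Green (Ex/Em 490/520 nm) after 40 min at room temperature, following 30 min compound pretreatment at 37 C.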

[4] = target: Acetylcholinesterase (Homo sapiens) (UniProt P22303); assay: Acetylcholinesterase (AChE) small molecule antagonists: enzyme-based qHTS assay with human liver microsomes (AID 1347399); details: Potency: qHTS inhibition; outcome: qHTS inhibition; further: nearly all actives have a fitted effect of over 60% in size
Method in brief: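 Recombinant human AChE (50 mU/mL in the enzyme mix) and human liver microsomes (0.25 mg/mL final) were preincubated with compound and NADPH (0.25 mg/mL final) for 30 min at 37 C. Acetylthiocholine/DTNB was then added; thiocholine was read colorimetrically after 10 min at room temperature.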
On the % scale 0 is the no-effect control and ±100 the full control effect.

OC[C@@H](O)[C@@H](O[C@@H]1O[C@H](CO)[C@H](O)[C@H](O)[C@H]1O)[C@H](O)[C@@H](O)CO
inactive: Potency [1] | Potency [2] | Potency [3] | Potency [4]

CC(=O)OCc1ccccc1
inactive: Potency [1] | Potency [2] | Potency [3] | Potency [4]

ClCCl
inactive: Potency [1] | Potency [2] | Potency [3] | Potency [4]

CC(O)CN (stereo not given)
inactive: Potency [1] | Potency [2] | Potency [3] | Potency [4]

c1ccc2cnccc2c1
inactive: Potency [1] | Potency [2] | Potency [3] | Potency [4]

Cc1cc(Cc2ccc(N)c(C)c2)ccc1N
inactive: Potency [1] | Potency [2] | Potency [3] | Potency [4]

CC(C)=CCO
inactive: Potency [1] | Potency [2] | Potency [3] | Potency [4]

CN(C)c1ccc(N=NS(=O)(=O)O)cc1
inactive: Potency [1] | Potency [2] | Potency [3] | Potency [4]

CC(C)CCCCCCCOC(=O)CCCCC(=O)OCCCCCCCC(C)C
inactive: Potency [1] | Potency [2] | Potency [3] | Potency [4]

Nc1ccc(-c2ccc(F)cc2)cc1
inactive: Potency [1] | Potency [2] | Potency [3] | Potency [4]

COc1cc(O)c(C(=O)c2ccccc2)cc1S(=O)(=O)O
inactive: Potency [1] | Potency [2] | Potency [3] | Potency [4]

O=C(CCNNC(=O)c1ccncc1)NCc1ccccc1
inactive: Potency [1] | Potency [2] | Potency [3] | Potency [4]

O=C(O)CNC(=O)c1ccccc1
inactive: Potency [1] | Potency [2] | Potency [3] | Potency [4]

COC(=O)CCCCC(=O)OC
inactive: Potency [1] | Potency [2] | Potency [3] | Potency [4]

[Na+]
inactive: Potency [1] | Potency [2] | Potency [3] | Potency [4]

CCCCC(CC)COC(=O)c1ccc(O)cc1 (stereo not given)
inactive: Potency [1] | Potency [2] | Potency [3] | Potency [4]

C=CCc1ccc(O)c(OC)c1
inactive: Potency [1] | Potency [2] | Potency [3] | Potency [4]

CC(C)CC(=O)N[C@H](C(=O)N[C@H](C(=O)N[C@@H](CC(C)C)[C@@H](O)CC(=O)N[C@@H](C)C(=O)N[C@@H](CC(C)C)[C@@H](O)CC(=O)O)C(C)C)C(C)C (Isovaleryl-VV[Sta]A[Sta]-OH)
inactive: Potency [1] | Potency [2] | Potency [3] | Potency [4]

Cc1cccc(C)c1NC(=O)CN1CCN(CCCC(c2ccc(F)cc2)c2ccc(F)cc2)CC1
inactive: Potency [1] | Potency [2] | Potency [3] | Potency [4]

CC(=O)CCC(=O)O
inactive: Potency [1] | Potency [2] | Potency [3] | Potency [4]

C[N+](C)(C)CCO
inactive: outcome [1] | outcome [2] | outcome [3] | outcome [4]

C/C=C/c1ccc(OCC)c(O)c1
inactive: Potency [1] | Potency [2] | Potency [3] | Potency [4]

CNCCCCOc1ccccc1Cc1ccccc1
inactive: Potency [1] | Potency [2] | Potency [3] | Potency [4]

CC(C(=O)O)c1ccc2c(c1)CC(=O)c1ccccc1S2 (stereo not given)
inactive: Potency [1] | Potency [2] | Potency [3] | Potency [4]

Cc1ccnc(NS(=O)(=O)c2ccc(N)cc2)n1
inactive: Potency [1] | Potency [2] | Potency [3] | Potency [4]

Cc1ccc(C(C)(C)C)cc1
inactive: Potency [1] | Potency [2] | Potency [3] | Potency [4]

Cc1ccc2c(n1)Oc1ccc(C(C)C(=O)OCC(=O)N(C)C)cc1C2 (stereo not given)
active: Potency [1] 15.5 µM and 12.3 µM | Potency [2] 15.5 µM | Potency [3] 4.9 µM
inactive: Potency [4]

CN1N=C(C(N)=O)CCC1=O
inactive: Potency [1] | Potency [2] | Potency [3] | Potency [4]

CC(C)(C#N)Nc1nc(Cl)nc(NC2CC2)n1
inactive: Potency [1] | Potency [2] | Potency [3] | Potency [4]

CCCCCCCCCCCC(=O)OC[C@@H](O)[C@H]1OC[C@H](OCCO)[C@H]1OCCO
inactive: Potency [1] | Potency [2] | Potency [3] | Potency [4]

On1nnc2ccccc21
inactive: Potency [1] | Potency [2] | Potency [3] | Potency [4]

CO/N=C(/C(=O)N[C@@H]1C(=O)N2C(C(=O)[O-])=C(C[n+]3ccn4ncccc43)CS[C@H]12)c1nsc(N)n1
inactive: Potency [1] | Potency [2] | Potency [3] | Potency [4]

O=C(O)c1ccc(C(=O)O)cc1
inactive: Potency [1] | Potency [2] | Potency [3] | Potency [4]

CCc1c(C(=O)NN2CCCCC2)nn(-c2ccc(Cl)cc2Cl)c1-c1ccc(Br)cc1
inactive: Potency [1] | Potency [2] | Potency [3] | Potency [4]

CC(=O)O[C@@]12CO[C@@H]1C[C@H](O)[C@@]1(C)C(=O)[C@H](O)C3=C(C)[C@@H](OC(=O)[C@H](O)[C@@H](NC(=O)OC(C)(C)C)c4ccccc4)C[C@@](O)([C@@H](OC(=O)c4ccccc4)[C@H]21)C3(C)C
inactive: Potency [1] | Potency [2] | Potency [3] | Potency [4]

CC1(C)[C@H]2CC[C@](C)(C2)[C@H]1O
inactive: Potency [1] | Potency [2] | Potency [3] | Potency [4]

COS(=O)(=O)O
inactive: Potency [1] | Potency [2] | Potency [3] | Potency [4]

O=C(CCCCC(=O)Nc1c(I)cc(I)c(C(=O)O)c1I)Nc1c(I)cc(I)c(C(=O)O)c1I
inactive: Potency [1] | Potency [2] | Potency [3] | Potency [4]

COC(=O)[C@@H]1CC2=CC(=O)CC[C@]2(C)[C@@]23O[C@@H]2C[C@@]2(C)[C@@H](CC[C@@]24CCC(=O)O4)[C@H]13
inactive: Potency [1] | Potency [2] | Potency [3] | Potency [4]

Cc1cccc(C)c1NC(=O)CN1CCCC1
inactive: Potency [1] | Potency [2] | Potency [3] | Potency [4]

COc1ccccc1NC(=O)CC(C)=O
inactive: Potency [1] | Potency [2] | Potency [3] | Potency [4]

Nc1ccc(C(=O)O)cc1
inactive: Potency [1] | Potency [2] | Potency [3] | Potency [4]

CCCCC(CC)C(=O)OCCOCCOCCOCCOC(=O)C(CC)CCCC (stereo not given)
inactive: Potency [1] | Potency [2] | Potency [3] | Potency [4]

C#CC(C)N(C)C(=O)Nc1ccc(Cl)cc1 (stereo not given)
inactive: Potency [1] | Potency [2] | Potency [3] | Potency [4]

Cc1cc(C)c(C)c(O)c1
inactive: Potency [1] | Potency [2] | Potency [3] | Potency [4]

CCc1c(C)cc(N)c(CC)c1N
inactive: Potency [4]
active: Potency [1] 39.9 µM | Potency [2] 71 µM | Potency [3] 39.9 µM

Cc1ccc2cccnc2c1
inactive: Potency [1] | Potency [2] | Potency [3] | Potency [4]

Cc1ccc(N(C)C)cc1
inactive: Potency [1] | Potency [2] | Potency [3] | Potency [4]

C[C@]12C=CC(=O)C=C1CC[C@H]1[C@@H]3C[C@@H](O)[C@](O)(C(=O)CO)[C@@]3(C)C[C@H](O)[C@@]12F
inactive: Potency [1] | Potency [2] | Potency [3] | Potency [4]

CC1CCCC(=O)C1=O (stereo not given)
inactive: Potency [1] | Potency [2] | Potency [3] | Potency [4]

CC(N)=O
inactive: Potency [1] | Potency [2] | Potency [3] | Potency [4]

CC(C)Cc1nccs1
inactive: Potency [1] | Potency [2] | Potency [3] | Potency [4]

CCC(C(=O)NC(N)=O)c1ccccc1 (stereo not given)
inactive: Potency [1] | Potency [2] | Potency [3] | Potency [4]

CCCCCC1CCC(=O)O1 (stereo not given)
inactive: Potency [1] | Potency [2] | Potency [3] | Potency [4]

O=C(O)CCCc1c[nH]c2ccccc12
inactive: Potency [1] | Potency [2] | Potency [3] | Potency [4]

CN(C)[C@@H]1C(=O)C(C(=O)NCN2CCCC2)=C(O)[C@@]2(O)C(=O)C3=C(O)c4c(O)cccc4[C@@](C)(O)C3C[C@@H]12 (stereo not given in full)
inactive: Potency [1] | Potency [2] | Potency [3] | Potency [4]

CCOC(=O)c1ccc(N)cc1
inactive: Potency [1] | Potency [2] | Potency [3] | Potency [4]

C#C[C@]1(O)CC[C@H]2[C@@H]3[C@H](C)CC4=C(CCC(=O)C4)[C@H]3CC[C@@]21C
inactive: Potency [1] | Potency [2] | Potency [3] | Potency [4]

CCCCOC(=O)C(=O)OCCCC
inactive: Potency [1] | Potency [2] | Potency [3] | Potency [4]

C[C@@H]1CC[C@@]2(OC1)O[C@H]1C[C@H]3[C@@H]4CC[C@H]5C[C@@H](O)CC[C@]5(C)[C@H]4CC(=O)[C@]3(C)[C@H]1[C@@H]2C
inactive: activity, negative = inhibition [1] -3.52% [at 10.5 µM] | activity change, negative = inhibition [2] -1.66% [at 10.5 µM] | activity change, negative = inhibition [3] -1.2% [at 10.5 µM] | activity change, negative = inhibition [4] -3.36% [at 10.5 µM]
